PubChem BioAssay (NCATS)
Values joined by “and” are separate entries in the source; they are usually repeats but may differ in a detail not shown here. Equal values may be shown once. A number with no mark means an inactive call. Results filed as inconclusive are left out. Where a call stands in place of a potency, no number is given. Active and inactive are the calls of the source. Unless noted, calls come from the whole dose curve; as a rule, active = well fitted curve in either direction with a large enough effect (not every such curve was filed as active); inconclusive = small, poorly fitted or top-dose-only effect, or another doubt; inactive = flat fitted curve, though single readings scatter.

Columns and labels:
[1] = molecular target: Glucocorticoid receptor (Homo sapiens) (UniProt P04150); assay: GR-GFP Redistribution (AID 450;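 active = compounds whose dose series gives a full or clear partial fitted curve of increased nuclear translocation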; note: potency is the fitted concentration of half-maximal effect); details: U2OS GR-GFP nuclear translocation, laser cytometry, 2 h
Glucocorticoid receptor (Homo sapiens), sequence (P04150 whole entry, looked up, the tested form may be a part): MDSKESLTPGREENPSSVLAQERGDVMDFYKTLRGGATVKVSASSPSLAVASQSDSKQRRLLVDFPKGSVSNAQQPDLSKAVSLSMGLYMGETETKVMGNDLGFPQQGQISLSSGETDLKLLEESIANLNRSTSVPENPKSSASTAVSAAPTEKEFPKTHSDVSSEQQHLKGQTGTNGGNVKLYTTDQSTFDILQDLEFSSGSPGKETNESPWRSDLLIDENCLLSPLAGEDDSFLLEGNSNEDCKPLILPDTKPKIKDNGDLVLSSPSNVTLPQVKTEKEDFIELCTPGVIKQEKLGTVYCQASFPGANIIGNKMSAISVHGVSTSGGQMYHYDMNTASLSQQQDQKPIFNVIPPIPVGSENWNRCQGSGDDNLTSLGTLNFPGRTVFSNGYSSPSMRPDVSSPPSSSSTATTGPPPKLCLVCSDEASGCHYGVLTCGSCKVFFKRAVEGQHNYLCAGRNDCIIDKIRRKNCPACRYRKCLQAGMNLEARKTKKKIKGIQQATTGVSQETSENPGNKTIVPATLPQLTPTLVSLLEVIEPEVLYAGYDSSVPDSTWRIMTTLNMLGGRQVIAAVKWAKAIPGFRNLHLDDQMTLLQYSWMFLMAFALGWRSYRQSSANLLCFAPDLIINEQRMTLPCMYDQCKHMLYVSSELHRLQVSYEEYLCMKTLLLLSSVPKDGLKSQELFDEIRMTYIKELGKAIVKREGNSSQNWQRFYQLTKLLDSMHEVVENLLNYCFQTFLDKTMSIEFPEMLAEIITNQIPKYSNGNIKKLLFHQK

[2] = molecular target: Glucocorticoid receptor (Homo sapiens) (UniProt P04150); assay: GR-EFC Redistribution (AID 451; calls by dose curve; note: potency is the fitted concentration of half-maximal effect); details: CHO-K1 GR-EFC translocation, beta-gal luminescence, 2 h
Method in brief: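 CHO-K1 cells stably expressing nuclear-localized β-gal enzyme acceptor and GR fused C-terminally to the enzyme donor fragment; ligand-driven nuclear translocation restores β-gal by complementation. Compounds titrated up to 46 uM final, 2 h at 37 °C; luminescence read.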

[3] = molecular target: Mitogen-activated protein kinase 10 (Mus musculus) (UniProt Q61831); assay: JNK3 AlphaScreen Assay (AID 530); details: JNK3 lysate, c-Jun phosphorylation; series mostly up to 11.4 µM;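 note: kinase came from lysate of stimulated human HepG2 cells; signal reports phosphorylation of biotinylated GST-cJun 1-79 at Ser73 with 10 µM ATP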
Method in brief: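 Phosphorylation of biotinylated GST-cJun(1-79) at Ser73 is measured by AlphaScreen proximity luminescence. Enzyme is JNK3 in HepG2 lysates activated with interleukin-1beta and tumor necrosis factor alpha; ATP is 10 uM final.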

[4] = molecular target: 3',5'-cyclic-AMP phosphodiesterase 4B (Homo sapiens) (UniProt Q07343); assay: qHTS Assay for Inhibitors of PDE-IV (AID 607; active = well fitted activation curve with a large enough effect in the main read-out, with a control signal flat, not every such curve was filed as active); details: HEK293 ACTOne CNG channel cells, membrane potential fluorescence; series mostly up to 22.9 µM
3',5'-cyclic-AMP phosphodiesterase 4B (Homo sapiens), sequence (Q07343 whole entry, looked up): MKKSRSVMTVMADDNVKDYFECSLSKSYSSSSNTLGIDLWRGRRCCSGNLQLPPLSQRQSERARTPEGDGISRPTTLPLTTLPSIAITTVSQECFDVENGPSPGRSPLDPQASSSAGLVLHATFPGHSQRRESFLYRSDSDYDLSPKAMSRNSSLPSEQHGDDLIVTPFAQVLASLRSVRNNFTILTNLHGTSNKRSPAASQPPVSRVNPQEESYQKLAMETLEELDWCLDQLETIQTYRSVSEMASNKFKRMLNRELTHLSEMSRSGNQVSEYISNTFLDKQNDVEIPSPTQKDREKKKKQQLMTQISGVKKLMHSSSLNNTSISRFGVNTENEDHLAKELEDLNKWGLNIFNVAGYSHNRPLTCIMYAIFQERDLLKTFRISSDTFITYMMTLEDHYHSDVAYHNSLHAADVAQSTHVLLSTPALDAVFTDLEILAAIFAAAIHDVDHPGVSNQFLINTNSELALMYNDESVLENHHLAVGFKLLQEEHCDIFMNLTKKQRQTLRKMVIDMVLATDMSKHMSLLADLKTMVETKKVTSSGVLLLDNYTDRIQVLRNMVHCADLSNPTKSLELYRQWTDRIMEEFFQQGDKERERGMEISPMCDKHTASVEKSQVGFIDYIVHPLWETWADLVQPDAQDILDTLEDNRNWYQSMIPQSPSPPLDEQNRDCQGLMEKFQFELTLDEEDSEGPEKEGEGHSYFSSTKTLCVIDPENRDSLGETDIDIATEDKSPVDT
Method in brief: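 HEK293 ACTOne cells with CNG channel (1000/well), endogenous PDE4; membrane potential dye, compounds up to 22.9 uM final. Fluorescence Ex 535/Em 590; RO 20-1724 (100 uM final) as reference.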

[5] = AP1 Signaling Pathway (AID 357); details: ME-180 AP-1-bla reporter, EGF-induced, beta-lactamase ratio, 5 h; at 7.69 µM (top of the series) unless noted;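 note: ME-180 reporter cells stimulated with EGF at its EC50 level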
Method in brief: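 Cells are seeded overnight, exposed to compound titrations and an EC50 level of EGF for 5 hours at 37 °C, then loaded with CCF4 dye for 2.5 hours. Beta-lactamase activity under the AP-1 element is read as a blue/green ratio.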

[6] = molecular target: Cytochrome P450 1A2 (Homo sapiens) (UniProt P05177); assay: p450-cyp1a2 (AID 410; calls by dose curve); details: recombinant CYP1A2, luciferin-ME demethylation, luminescence; series mostly up to 11.4 µM
Cytochrome P450 1A2 (Homo sapiens), sequence (P05177 whole entry, looked up): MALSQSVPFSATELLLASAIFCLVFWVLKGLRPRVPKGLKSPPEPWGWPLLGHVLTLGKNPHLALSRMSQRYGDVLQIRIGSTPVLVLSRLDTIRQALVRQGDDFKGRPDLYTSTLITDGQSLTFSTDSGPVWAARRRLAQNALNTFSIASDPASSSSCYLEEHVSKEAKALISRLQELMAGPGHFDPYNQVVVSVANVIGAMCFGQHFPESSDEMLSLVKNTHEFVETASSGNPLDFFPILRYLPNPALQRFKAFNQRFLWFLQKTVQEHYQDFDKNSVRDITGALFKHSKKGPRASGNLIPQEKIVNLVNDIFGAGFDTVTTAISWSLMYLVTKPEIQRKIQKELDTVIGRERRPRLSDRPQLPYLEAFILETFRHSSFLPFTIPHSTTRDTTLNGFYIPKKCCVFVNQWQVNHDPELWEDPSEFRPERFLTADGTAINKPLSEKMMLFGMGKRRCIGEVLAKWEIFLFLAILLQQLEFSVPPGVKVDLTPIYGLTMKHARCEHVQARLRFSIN
Method in brief: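 Luminescent demethylation readout: Luciferin-ME (100uM, equal to Km) turned over by 20nM CYP1A2 for 60 min at room temperature after NADPH regeneration addition, following 10 min compound preincubation. Normalization used 57 uM furafylline as full inhibition.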

[7] = NFAT Signaling Pathway (AID 444); details: Jurkat NFAT-bla M1, carbachol, beta-lactamase ratio, 5 h; at 7.69 µM (top of the series) unless noted;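 note: carbachol stimulus at about its EC50 of 1 µM final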
Method in brief: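 Jurkat cells carrying an NFAT-driven β-lactamase reporter and co-transfected muscarinic M1 receptor were treated with compound plus carbachol (1 uM final, an EC50 level) for 5 h at 37 °C. CCF4 loading followed for 1 h at RT; 460/530 nm ratio gave %activity.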

[8] = Stat Signaling Pathway (AID 446); details: ME-180 (cervical carcinoma) SIE beta-lactamase reporter, IL-6 stimulated, 5 h; at 7.69 µM (top of the series) unless noted;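 note: ME-180 cervical cancer cells given 40 pM IL-6 alongside compound; SIE-controlled beta-lactamase reporter measured as 460/530 nm FRET emission ratio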
Method in brief: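 Normalization used AC90 stimulation (300 pM IL-6) and AC90 inhibition (125 nM pan-JAK inhibitor at 40 pM IL-6). The underlying signal is SIE-driven beta-lactamase in ME-180 cells after 5 h IL-6 exposure with compound.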

[9] = molecular target: Guanine nucleotide-binding protein G(i) subunit alpha-1 (Homo sapiens) (UniProt P63096); assay: qHTS Assay for Inhibitors of RGS12 GoLoco Motif Activity (Green Fluorophore) (AID 879; active = well fitted curve in the direction sought with a large enough effect; an effect the other way counts as inactive or inconclusive;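 note: negative values mean loss of peptide binding seen as reduced polarization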); details: Galphai1/FITC-RGS12 GoLoco peptide, fluorescence polarization; series mostly up to 57.1 µM
Guanine nucleotide-binding protein G(i) subunit alpha-1 (Homo sapiens), sequence (P63096 whole entry, looked up): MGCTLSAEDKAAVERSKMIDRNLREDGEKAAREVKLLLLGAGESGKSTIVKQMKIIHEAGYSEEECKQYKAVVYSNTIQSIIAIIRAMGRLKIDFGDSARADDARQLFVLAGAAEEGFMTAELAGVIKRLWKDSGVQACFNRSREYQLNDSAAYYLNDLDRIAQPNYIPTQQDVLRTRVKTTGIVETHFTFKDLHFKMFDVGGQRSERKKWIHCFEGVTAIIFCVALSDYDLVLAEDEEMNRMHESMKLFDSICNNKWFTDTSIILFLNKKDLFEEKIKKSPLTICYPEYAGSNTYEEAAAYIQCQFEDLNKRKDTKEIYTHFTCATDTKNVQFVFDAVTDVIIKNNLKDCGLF
Method in brief: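 A drop in FITC polarization marked displacement of the FITC-tagged RGS12 GoLoco peptide (10 nM) from Gαi1 (50 nM). Compounds were incubated 10 min at room temperature in Tris pH 7.5 buffer containing 150 mM NaCl, 0.1 mM GDP and 0.05% NP40; unlabeled peptide titration served as control.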

[10] = molecular target: Cytochrome P450 2D6 (Homo sapiens) (UniProt P10635); assay: qHTS Assay for Inhibitors and Substrates of Cytochrome P450 2D6 (AID 891; active = well fitted curve in the direction sought with a large enough effect; an effect the other way counts as inactive or inconclusive;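 note: luciferin methyl ether substrate demethylated by CYP2D6 with NADPH regeneration; nearly all actives have a fitted effect of over 60% in size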); details: recombinant CYP2D6, luciferin-ME EGE luminescence; series mostly up to 11.4 µM
Cytochrome P450 2D6 (Homo sapiens), sequence (P10635 whole entry, looked up): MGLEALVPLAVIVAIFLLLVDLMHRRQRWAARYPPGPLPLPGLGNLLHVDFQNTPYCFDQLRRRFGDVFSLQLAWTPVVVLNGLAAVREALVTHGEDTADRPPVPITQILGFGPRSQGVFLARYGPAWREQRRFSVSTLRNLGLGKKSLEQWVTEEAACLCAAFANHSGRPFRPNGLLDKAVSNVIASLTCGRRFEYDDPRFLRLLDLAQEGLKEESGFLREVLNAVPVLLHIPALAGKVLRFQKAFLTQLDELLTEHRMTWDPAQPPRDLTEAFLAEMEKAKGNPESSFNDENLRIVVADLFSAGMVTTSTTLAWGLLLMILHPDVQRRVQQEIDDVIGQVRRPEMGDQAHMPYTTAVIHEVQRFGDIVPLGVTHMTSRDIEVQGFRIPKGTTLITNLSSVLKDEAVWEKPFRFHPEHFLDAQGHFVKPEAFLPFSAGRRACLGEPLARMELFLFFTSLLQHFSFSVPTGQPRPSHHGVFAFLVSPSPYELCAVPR
Method in brief: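 Luminescent read-out of luciferin formed by 5 nM human CYP2D6 demethylating 30 uM Luciferin-ME EGE (Km level) over 60 min at room temperature after NADPH regeneration addition. Data normalized to full inhibition by 1.43 uM quinidine.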

[11] = qHTS Assay for Identification of Small Molecule Agonists for Thrombopoietin (TPO) Signaling Pathway (AID 917; active = well fitted curve in the direction sought with a large enough effect; an effect the other way counts as inactive or inconclusive); details: TPO signaling pathway reporter cells, agonist qHTS, stimulated with TPO at its EC50; series mostly up to 38.5 µM
Method in brief: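 First, Ba/F3 cells with human TPO receptor were held overnight without IL-3. Next, compounds and TPO (26 pM final) were added. After 24 hrs at 37 C, luciferase detection reagent was added and luminescence measured following 10 min at room temperature.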

[12] = molecular target: Muscarinic acetylcholine receptor M1 (Rattus norvegicus) (UniProt P08482); assay: qHTS Assay for Antagonists of Acetylcholine Muscarinic M1 Receptor: Kinetic Measurement of Intracellular Calcium Response (AID 943; active = well fitted curve in the direction sought with a large enough effect; an effect the other way counts as inactive or inconclusive;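 note: Fluo-4 calcium signal as peak divided by basal fluorescence over 4 min; nearly all actives have a fitted effect of over 75% in size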); details: M1-expressing cells, kinetic intracellular calcium fluorescence; series mostly up to 35.3 µM
Muscarinic acetylcholine receptor M1 (Rattus norvegicus), sequence (P08482 whole entry, looked up): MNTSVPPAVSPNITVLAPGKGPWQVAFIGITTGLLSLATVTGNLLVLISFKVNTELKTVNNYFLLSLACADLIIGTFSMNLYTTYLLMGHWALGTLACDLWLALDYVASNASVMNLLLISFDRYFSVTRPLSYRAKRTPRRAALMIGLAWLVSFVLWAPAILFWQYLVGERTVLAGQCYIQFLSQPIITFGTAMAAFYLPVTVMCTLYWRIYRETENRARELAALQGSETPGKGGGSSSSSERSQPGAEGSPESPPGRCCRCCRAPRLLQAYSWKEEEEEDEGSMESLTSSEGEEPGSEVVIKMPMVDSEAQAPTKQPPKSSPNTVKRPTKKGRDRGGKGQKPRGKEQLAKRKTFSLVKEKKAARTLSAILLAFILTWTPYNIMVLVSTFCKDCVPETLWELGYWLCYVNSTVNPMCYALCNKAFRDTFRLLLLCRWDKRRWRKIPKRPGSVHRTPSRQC
Method in brief: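 Antagonism measured as reduction of carbachol-evoked (EC80, 100 nM final) calcium flux in rat M1-CHO cells after 10 min compound exposure. Fluo-4 signal read kinetically; ratio of maximal to basal fluorescence.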

[13] = molecular target: Pyruvate kinase (Leishmania mexicana) (UniProt Q27686); assay: qHTS Validation Assay for Inhibitors of Leishmania Mexicana Pyruvate Kinase (AID 945; active = well fitted curve in the direction sought with a large enough effect; an effect the other way counts as inactive or inconclusive); details: purified L. mexicana pyruvate kinase, enzyme activity, E451W mutant enzyme; series mostly up to 57.5 µM
Pyruvate kinase (Leishmania mexicana), sequence (Q27686 2-499 E452W): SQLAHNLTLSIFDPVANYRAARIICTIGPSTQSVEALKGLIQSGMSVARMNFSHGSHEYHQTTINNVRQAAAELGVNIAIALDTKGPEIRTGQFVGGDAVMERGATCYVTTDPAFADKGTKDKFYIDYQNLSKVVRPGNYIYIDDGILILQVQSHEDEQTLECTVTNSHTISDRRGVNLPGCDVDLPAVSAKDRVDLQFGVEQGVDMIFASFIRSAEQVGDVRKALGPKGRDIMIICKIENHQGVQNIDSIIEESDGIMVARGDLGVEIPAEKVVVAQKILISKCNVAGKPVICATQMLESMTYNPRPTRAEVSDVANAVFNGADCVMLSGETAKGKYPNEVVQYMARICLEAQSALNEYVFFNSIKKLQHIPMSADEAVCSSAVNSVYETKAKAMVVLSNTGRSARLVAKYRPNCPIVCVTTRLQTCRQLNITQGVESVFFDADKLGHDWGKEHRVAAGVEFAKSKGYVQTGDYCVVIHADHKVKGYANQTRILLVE
Method in brief: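 LmPYK E451W 0.2 nM; 0.5 mM PEP, 0.1 mM ADP, 7 mM MgCl2, 50 mM KCl, imidazole pH 7.2, 0.01% Tween 20, 0.05% BSA; 1 h RT; PKLight luminescence; DMSO-normalized.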

[14] = molecular target: Pyruvate kinase PKM (Homo sapiens) (UniProt P14618); assay: qHTS Assay for Activators of Human Muscle Pyruvate Kinase (AID 954; active = well fitted curve in the direction sought with a large enough effect, not every such curve was filed as active); details: purified human muscle pyruvate kinase, luciferase-coupled luminescence, 1 h; series mostly up to 57.5 µM
Pyruvate kinase PKM (Homo sapiens), sequence (P14618 whole entry, looked up): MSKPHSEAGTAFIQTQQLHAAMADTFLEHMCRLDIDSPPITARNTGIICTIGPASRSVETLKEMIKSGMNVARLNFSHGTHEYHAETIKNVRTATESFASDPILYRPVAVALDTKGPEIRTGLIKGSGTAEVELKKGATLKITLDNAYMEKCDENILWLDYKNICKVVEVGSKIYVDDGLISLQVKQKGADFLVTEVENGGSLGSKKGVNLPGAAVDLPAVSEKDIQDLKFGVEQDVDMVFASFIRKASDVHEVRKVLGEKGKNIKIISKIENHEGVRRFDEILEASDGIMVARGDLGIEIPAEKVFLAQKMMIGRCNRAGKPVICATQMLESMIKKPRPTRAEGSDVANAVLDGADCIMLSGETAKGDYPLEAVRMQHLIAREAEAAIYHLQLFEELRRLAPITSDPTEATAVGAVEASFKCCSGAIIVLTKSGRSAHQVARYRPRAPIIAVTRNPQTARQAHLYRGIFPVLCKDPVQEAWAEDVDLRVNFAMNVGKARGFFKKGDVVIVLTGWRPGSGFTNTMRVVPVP
Method in brief: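 Compound pinned into substrate mix (0.5 mM PEP, 0.1 mM ADP), then 0.1 nM PKM2 added; 1 h, RT. Stop/detection luciferase reagent added, luminescence read. Normalized to no-inhibition and no-enzyme or reference-inhibitor controls.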

[15] = molecular target: Alpha-galactosidase A (Homo sapiens) (UniProt P06280); assay: Counterscreen for Glucocerebrosidase Inhibitors: qHTS Assay for Human alpha-Galactosidase at pH 4.5 (AID 992; active = well fitted curve in the direction sought with a large enough effect; an effect the other way counts as inactive or inconclusive); details: purified enzyme, fluorogenic substrate; series mostly up to 76.9 µM
Alpha-galactosidase A (Homo sapiens), sequence (P06280 whole entry, looked up): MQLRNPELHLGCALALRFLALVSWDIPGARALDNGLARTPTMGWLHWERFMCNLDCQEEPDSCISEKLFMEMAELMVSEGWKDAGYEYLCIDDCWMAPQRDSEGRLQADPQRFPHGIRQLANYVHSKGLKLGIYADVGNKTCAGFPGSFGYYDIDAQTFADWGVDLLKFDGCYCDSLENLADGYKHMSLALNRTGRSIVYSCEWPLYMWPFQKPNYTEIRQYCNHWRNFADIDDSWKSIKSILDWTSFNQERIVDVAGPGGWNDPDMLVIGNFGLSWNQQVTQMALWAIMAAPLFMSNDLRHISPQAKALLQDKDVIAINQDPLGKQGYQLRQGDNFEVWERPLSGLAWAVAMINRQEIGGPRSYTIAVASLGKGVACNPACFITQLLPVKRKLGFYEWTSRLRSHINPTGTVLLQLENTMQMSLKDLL
Method in brief: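 Steps: enzyme (2 nM final), then compound across 0.7 nM to 77 uM, then 80 uM fluorogenic galactopyranoside substrate; incubate 20 min at room temperature; quench at pH 10; measure fluorescence at 365/440 nm.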

[16] = molecular target: alpha-glucosidase (Oryza sativa, rice) (UniProt Q653V4); assay: Counterscreen for Glucocerebrosidase Inhibitors: qHTS Assay for Rice alpha-Glucosidase at pH 5.0 (AID 997; active = well fitted curve in the direction sought with a large enough effect; an effect the other way counts as inactive or inconclusive); details: rice alpha-glucosidase enzyme activity; series mostly up to 76.9 µM
Method in brief: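 Endpoint fluorogenic assay at pH 5.0: compounds (0.7 nM to 77 uM) titrated against 4 nM rice enzyme and 400 uM 4-MU-alpha-glucoside for 20 min at room temperature; NaOH/glycine stop, read ex 365/em 440 nm, Hill-fitted AC50.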

[17] = qHTS Assay for Identification of Small Molecule Antagonists for NFkB Signaling Pathway (AID 895; active = well fitted inhibition curve with a large enough effect in the signal ratio, with a control signal flat, not every such curve was filed as active; the % refers to the signal ratio; note: potency is the fitted concentration of half-maximal effect); details: NFkB beta-lactamase reporter cells, FRET ratio 460/530, stimulated with 10 pM TNF alpha; series mostly up to 38.3 µM
Method in brief: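 NFkB-bla ME-180 cervical carcinoma cells with beta-lactamase reporter under NFkB response element; compounds added, then TNF alpha at 10 pM final (EC50), 5 h at 37 C. LiveBLAzer substrate 2 h, room temperature; emission 460/530 nm at 405 nm excitation.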

[18] = molecular target: Muscarinic acetylcholine receptor M1 (Rattus norvegicus) (UniProt P08482); assay: qHTS Assay for Antagonists of Acetylcholine Muscarinic M1 Receptor: Measurement of IP-One Response (AID 944; active = well fitted curve in the direction sought with a large enough effect; an effect the other way counts as inactive or inconclusive; note: nearly all actives have a fitted effect of over 75% in size); details: CHO-M1 cells, IP-One HTRF, antagonist mode; series mostly up to 46.1 µM
Method in brief: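 IP1 accumulation measured via TR-FRET between d2-IP1 and Eu-cryptate anti-IP1 antibody after carbachol (200 nM, EC80) stimulation for 30 min; rat M1-transfected CHO cells received compound 10 min before agonist.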

Structure (SMILES) | Potency [1] | Potency [2] | Potency [3] | Potency [4] | activity change, negative = inhibition [5] | Potency [6] | activity change, negative = inhibition [7] | activity, negative = inhibition [8] | activity change, negative = inhibition [6] | outcome [9] | Potency [10] | outcome [11] | Potency [12] | outcome [13] | outcome [14] | outcome [15] | Potency [16] | Potency [17] | Potency [18]
COc1cc(N=Nc2cccc(S(N)(=O)=O)c2)c2ccccc2c1N | > 46 µM | > 9.22 µM | inactive | inactive |  |  |  |  |  |  |  |  |  |  |  |  |  |  | 
O=C(O)[C@@H](Cc1c[nH]c2ccccc12)C(=O)NO | > 46 µM | > 9.22 µM | inactive | inactive | -4.03% | inactive | 4.43% | 4.19% |  |  |  |  |  |  |  |  |  |  | 
CN1CCN(CCCN)CC1 | > 46 µM | > 9.22 µM | inactive | inactive | 0.666% | inactive | 18.2% | 6.19% |  |  |  |  |  |  |  |  |  |  | 
COC(=O)CC[C@@H](C)[C@@H]1CC[C@@H]2[C@@H]3CC[C@H]4C[C@@H](O)CC[C@@]4(C)[C@@H]3CC[C@]21C | > 46 µM | > 9.22 µM | inactive | inactive |  |  |  | 23.8% |  |  |  |  |  |  |  |  |  |  | 
CC(C)(C)CNCCO | > 46 µM | > 9.22 µM | inactive | inactive | -7.33% |  | 4.1% | 7.24% | 6.2% [at 2.29 µM] |  |  |  |  |  |  |  |  |  | 
CN(C)CCCNc1cc(O)c2c(c1O)C(=O)c1ccccc1C2=O | > 46 µM | > 9.22 µM | inactive | inactive | 9.25% |  | 23.5% | 26% | -23.1% [at 2.29 µM] |  |  |  |  |  |  |  |  |  | 
C#C[C@H](N)CCC(=O)O | > 46 µM | > 46 µM | inactive | inactive | 2.59% [at 38 µM] | inactive | -4.34% [at 38 µM] | 1.65% [at 38 µM] |  | inactive | inactive | inactive | inactive | inactive | inactive | inactive | inactive |  | 
CC(C)C[C@H](NC(=O)[C@@H](O)[C@@H](N)Cc1ccccc1)C(=O)O | > 46 µM | > 46 µM | inactive | inactive | 16.3% [at 38 µM] and 2.81% [at 38 µM] | inactive | -15.3% [at 38 µM] and -3.04% [at 38 µM] | 25.1% [at 38 µM] and 3.44% [at 38 µM] |  | inactive |  | inactive |  | inactive | inactive | inactive | inactive | 1.58 µM (active) | inactive
NC(=O)C1=CN([C@@H]2O[C@@H](COP(=O)(O)OP(=O)(O)OC[C@@H]3O[C@H](n4cnc5c(N)ncnc54)[C@@H](OP(=O)(O)O)[C@@H]3O)[C@H](O)[C@@H]2O)C=CC1 | > 46 µM | > 46 µM | inactive | inactive | 7.61% [at 38 µM] | inactive | 0.746% [at 38 µM] | -8.82% [at 38 µM] |  | inactive |  | inactive |  | inactive | inactive | inactive | inactive | inactive | inactive
